The source of these data is PubChem BioAssay AID1851 (National Center for Advancing Translational Sciences (NCATS), 2009).

Each structure is given as a SMILES string. Several values for one entry are separate records, joined by “and”; a condition that tells them apart may be missing. Equal values may be shown once. Hit rate of the full screen: of about 16,000 compounds, about 5,800 (36%) were called active. About 23% were inconclusive and are not listed. Calls come from the whole dose curve; as a rule, active = well fitted curve in the direction sought with a large enough effect; inconclusive = small, poorly fitted or top-dose-only effect, or effect the other way; inactive = no such curve, though single readings can be large or run the other way. Some of the results follow. More than one record can exist for a structure, and the calls need not agree.
% is set by controls: 0 for no effect and ±100 for the full control effect.

This assay deals with Cytochrome P450 2C19 (Homo sapiens) (UniProt P33261). Nature of the assay: Cytochrome panel assay with activity outcomes. The settings on record: recombinant CYP, pro-luciferin dealkylation, luminescence, p450-cyp2c19; series mostly up to 57.1 µM.
Cytochrome P450 2C19 (Homo sapiens), sequence (P33261 whole entry, looked up): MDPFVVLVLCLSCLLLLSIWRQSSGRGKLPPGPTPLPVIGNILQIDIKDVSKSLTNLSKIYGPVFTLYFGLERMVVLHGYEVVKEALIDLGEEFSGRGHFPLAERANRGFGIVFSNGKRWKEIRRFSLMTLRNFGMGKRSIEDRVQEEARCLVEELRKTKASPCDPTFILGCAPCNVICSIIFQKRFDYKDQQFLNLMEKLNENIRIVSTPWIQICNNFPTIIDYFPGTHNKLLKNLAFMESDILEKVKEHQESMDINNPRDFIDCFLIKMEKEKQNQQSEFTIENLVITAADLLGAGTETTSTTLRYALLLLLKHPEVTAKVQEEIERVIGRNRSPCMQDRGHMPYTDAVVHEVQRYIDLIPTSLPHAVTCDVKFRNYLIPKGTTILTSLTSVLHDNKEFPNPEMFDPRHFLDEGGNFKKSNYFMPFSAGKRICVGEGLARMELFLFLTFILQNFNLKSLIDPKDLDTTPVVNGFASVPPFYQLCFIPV
With `C[C@H](O)[C@H](O)[C@@H]1CNc2nc(N)[nH]c(=O)c2N1`, the AC50 (usually the midpoint of the concentration-response curve, whichever way the signal moves) is “inactive”.
In the case of `C/C(=N\N=C(c1ccccc1)c1ccccc1)c1cccs1`, the half-maximal activity concentration (AC50) was 3550 nM (active).
The same measure, in the same setting: the entry for `CCCCN1C(=O)CC(Sc2ccccc2C(=O)O)C1=O` (centres undefined) is “inactive”.
For `c1ccc2c3c([nH]c2c1)[C@@H]1[C@H]2CC[C@H]([C@H]4CCCN[C@H]42)N1CC3`, the activity, negative = inhibition was 1.6% [at 25.6 µM] (inactive).
Turning to `COc1cccc(Nc2ncc3nc(-c4ccc(F)cc4)c(=O)n(CCC#N)c3n2)c1`, the AC50 result is “inactive”.
Still for that read-out and setting: the entry for `N#Cc1ccc(CN2CC[C@@]3(CCCN(C(=O)c4cc(C(F)(F)F)cc(C(F)(F)F)c4)C3)C2)cc1` is “inactive”; for `Cc1ccccc1C(=O)Oc1ccc(Br)cc1C(=S)N1CCCC1` it is 2240 nM (active).
The same measure, in the same setting: as for `COc1ccc2c(c1)C(=O)N(c1ccccc1)C(=O)C2`, the figure is 11200 nM (active); as for `CC(C)N=C(N)/N=C(\N)Nc1ccc(Cl)cc1`, “inactive”.
On the same count and under the same terms, as for `COc1ccc(Oc2ncc3nc(-c4ccc(Cl)cc4)c(=O)n(C)c3n2)cc1`, the entry is “inactive”.
For the compound `FC(F)(F)c1nc2nc(Cl)c(Cl)nc2n1CCCN1CCOCC1`, the activity, negative = inhibition was -10.6% [at 11.4 µM] (inactive).
In the case of `CCn1c2ccccc2c2cc(NS(=O)(=O)c3ccccc3C)ccc21`, the AC50 is 282 nM (active).
Turning to `CC(C)[C@H](N)c1nnc(SCc2ccc(Cl)cc2)o1`, the AC50 was 178 nM (active).
With `C[C@@H](CN1c2ccccc2Sc2ccccc21)N(C)C`, the AC50 result is “inactive”.
On the same count and under the same terms, the figure for `CCc1ccc2[nH]c(O)c(N=Nc3nc(-c4ccccc4)cs3)c2c1` is 15800 nM (active).
Consider `O=C(c1n[nH]c(=O)c2ccccc12)N1CCN(C2c3ccccc3-c3ccccc32)CC1`, for which the concentration at half-maximal activity (AC50) is 3160 nM (active).
`CCNc1ncc2nc(-c3ccccc3)c(=O)n(Cc3ccc(F)cc3)c2n1`: the AC50 entry is “inactive”.
Same read-out and setting: as for `O=C(Nc1ccccc1)[C@@]12C[C@@H]1/C(=N/O)c1ccccc1O2`, the figure is 10000 nM (active); as for `N=C1[C@@H](O)[C@]2(I)c3ccccc3N3C(=N)[C@H](O)[C@@H]4c5ccccc5N1[C@@H]4[C@@H]32`, 3160 nM (active); as for `CC(C)[C@H](N)c1nnc(SC/C=C/c2ccccc2)o1`, 2000 nM (active).
`Cc1cc(NC(=O)Nc2ccc3c(ccn3C)c2)sn1`: the AC50 is 3160 nM (active).
For `CCN1CCN(C(=O)N[C@H](C(=O)N[C@@H]2C(=O)N3[C@@H]2SC(C)(C)[C@@H]3C(=O)O)c2ccccc2)C(=O)C1=O`, the AC50 result was “inactive”.
As to `COc1cccc(OC)c1/C(O)=C(\C#N)c1nc2ccccc2[nH]1`, the half-maximal activity concentration (AC50) is 7080 nM (active).
The same measure, in the same setting: as for `O=C(NCC1CCCO1)c1onc(CSc2ccccc2F)c1C(=O)O` (centres undefined), the entry is “inactive”; as for `CS(=O)(=O)N1CCC2(CCN(C(=O)Nc3cccc(F)c3)CC2)CC1`, “inactive”.
For `Oc1cc(O)c2c(c1)O[C@H](c1ccc(O)c(O)c1)[C@@H](O)[C@@H]2c1c(O)cc(O)c2c1O[C@@H](c1ccc(O)c(O)c1)[C@H](O)C2`, the activity, negative = inhibition is -23.6% [at 11.4 µM] (inactive).
With `CC1=Nc2ccccc2/C1=C\c1nc(-c2ccc(C(F)(F)F)cc2)oc1O`, the concentration at half-maximal activity (AC50) was 14100 nM (active).
As for `CCn1c(CCCc2nc3c([nH]2)c(=O)n(C)c(=O)n3C)nc2c1c(=O)n(C)c(=O)n2C`, the activity, negative = inhibition is 2.28% [at 11.4 µM] (inactive).
Regarding `CCOc1ccc(NC(=O)CSc2nc(C)c3c(c2C#N)CCCC3)cc1`, the half-maximal activity concentration (AC50) is 2820 nM (active).
The same measure, in the same setting: as for `CSc1nc(N)nc(SCC(=O)Nc2ccc(Cl)cc2)c1C#N`, the figure is 708 nM (active); as for `COc1ccc(NC(=O)CSc2nc(C)c3c(c2C#N)CCCC3)cc1`, 1120 nM (active).
For the compound `O=C(O)c1ccc(NS(=O)(=O)Cc2ccccc2)cc1`, the activity, negative = inhibition was -9.9% [at 11.4 µM] (inactive).
Turning to `CC(C)=CCC/C(C)=C/CO/N=C1/[C@H]2O[C@@H]2[C@@H](O)[C@H]2[C@H]1CCn1c(=O)n(-c3ccccc3)c(=O)n12`, the activity, negative = inhibition was 18.2% [at 11.4 µM] (inactive).
`CCN1C(=O)[C@H]2[C@H]3[C@H](O)[C@H](O)C/C(=N/NC(=O)OCc4ccccc4)[C@H]3CC[C@@H]2C1=O`: the activity, negative = inhibition is -7.17% [at 11.4 µM] (inactive).
As to `COC(=O)C1=C(C)NC(C)=C([N+](=O)[O-])[C@H]1c1ccccc1C(F)(F)F`, the AC50 is 158 nM (active).
Still for that read-out and setting: as for `COC(=O)C1=C(C)NC(C)=C([N+](=O)[O-])[C@@H]1c1ccccc1C(F)(F)F`, the figure is 126 nM (active).
The same measure, in the same setting: the entry for `CC[C@H](C)[C@@H]1O[C@]2(CC[C@@H]1C)C[C@H]1C[C@H](CC=C(C)[C@@H](O[C@H]3C[C@H](OC)[C@H](O[C@H]4C[C@H](OC)[C@H](O)[C@H](C)O4)[C@H](C)O3)[C@@H](C)C=CC=C3CO[C@@H]4[C@@H](O)C(C)=C[C@H](C(=O)O1)[C@@]34O)O2` is “inactive”.
For `CO[C@@H]1COC(=O)CC=C[C@@H](C)[C@@H]2C=C[C@@H](O)[C@@H](COC(=O)C/C=C\[C@H]1C)O2`, the activity, negative = inhibition was -8% [at 11.4 µM] (inactive).
Take `CCCCNN`: the activity, negative = inhibition is -44.3% [at 11.4 µM] (inactive).
As to `C[C@@H]1CC[C@H]2C(=O)NC[C@@H](O)CN2[C@@H]1c1ccc(Br)cc1`, the half-maximal activity concentration (AC50) was 2000 nM (active).
On the same count and under the same terms, as for `C[C@@H]1CC[C@H]2C(=O)O[C@H](CN=[N+]=[N-])CN2[C@@H]1c1ccc(Br)cc1`, the figure is 398 nM (active).
Same read-out and setting: the figure for `CCCC[C@@H]1CN2[C@H](c3ccc(Br)cc3)[C@H](C)CC[C@H]2C(=O)O1` is 3980 nM (active).
`CC(C)(C[C@@]1(C)NC(=O)NC1=O)OCc1ccccc1`: the activity, negative = inhibition was 18.1% [at 11.4 µM] (inactive).
As for `COCC(=O)N1CCC[C@@]2(CCN(Cc3ccccc3OC)C2)C1`, the AC50 result was “inactive”.
With `N[C@H](C(=O)O)c1cccc(O)c1`, the AC50 entry was “inactive”.
The same measure, in the same setting: the figure for `CC(C)Cc1nc(N2CCN(C(=O)c3ccccc3)CC2)c(C#N)c2c1CCC2` is 2510 nM (active); for `COCC(=O)N1CCC2(CCCN(Cc3ccccc3)C2)CC1` it is “inactive”.
The same measure, in the same setting: the figure for `N#Cc1c(N2CCN(C(=O)c3ccccc3Cl)CC2)nc(-c2ccccc2)c2c1CCCC2` is 3980 nM (active); for `COC(=O)c1c(C)[nH]c(C)c1C(=O)c1ccccc1Cc1ccccc1` it is “inactive”; for `CCc1cccc2c3c([nH]c12)[C@@](CC)(CC(=O)O)OCC3` it is “inactive”.
With `CC(C)N(CCC(=O)c1ccc2ccccc2c1)Cc1ccccc1`, the AC50 entry was “inactive”.
The same measure, in the same setting: as for `Cc1cccc(C)c1NC(=O)C[N+](C)(C)C`, the entry is “inactive and 15.8 µM (active)”.
Still for that read-out and setting: as for `CC(C)NC(=O)N1CC2(CCN(S(=O)(=O)c3ccccc3)CC2)C1`, the entry is “inactive”.
With `CN1CCN(c2ccncc2S(=O)(=O)N2CCN(C)CC2)CC1`, the activity, negative = inhibition was 15.7% [at 11.4 µM] (inactive).
